Results from PubChem BioAssay AID504332 (National Center for Advancing Translational Sciences (NCATS), 2011).
Out of some 350,000 compounds screened, about 31,000 (8.9%) were called active. Inconclusive results (about 15%) are left out. This is one part of a sample in which actives are shown more often than they occur. Unmarked numbers belong to inactive results. The call rests on the fitted dose curve; in most records, active means well fitted inhibition curve with a large enough effect; inconclusive means small, poorly fitted or top-dose-only effect; inactive means no such curve, though single readings can be large or run the other way.

target: Histone-lysine N-methyltransferase EHMT2 (Homo sapiens) (UniProt Q96KQ7); assay: qHTS Assay for Inhibitors of Histone Lysine Methyltransferase G9a; settings: G9a H3K9 monomethylation, AlphaScreen, 2 h; series mostly up to 59 µM; activity, negative = inhibition: at the top concentration; further: nearly all actives have a fitted effect of over 75% in size
Sequence (Q96KQ7 913-1193 limits assumed): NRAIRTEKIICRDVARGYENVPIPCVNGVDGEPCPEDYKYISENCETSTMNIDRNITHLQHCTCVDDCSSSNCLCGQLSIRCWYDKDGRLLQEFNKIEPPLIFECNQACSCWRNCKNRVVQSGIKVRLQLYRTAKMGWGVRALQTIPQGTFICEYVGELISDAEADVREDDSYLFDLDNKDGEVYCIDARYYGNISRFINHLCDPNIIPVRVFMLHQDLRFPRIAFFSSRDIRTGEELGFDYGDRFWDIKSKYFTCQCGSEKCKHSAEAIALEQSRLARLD
Text: Methylated lysines, on the N-terminal tails of histone proteins serve as epigenetic markers to recruit factors that can then modify local chromatin structure to lead to functional consequences. G9a and other members of the SUV39 family of the SET domain-containing superfamily of histone lysine methyltransferases (HMT) have been identified to specifically methylate Lys9 of histone H3 (H3K9). G9a catalyzes the mono- and di-methylation of H3K9 in mammalian euchromatic regions, where the resulting H3K9me2 is indicative of transcriptional repression. […] The inhibition of G9a will result in transcriptional activation and work synergistically with DNA methyltransferase and histone deacetylase inhibitors, to kill cancer cells. This qHTS assay for identification of G9a inhibitors is a chemiluminescence based AlphaScreen (PerkinElmer). Methylation of biotinylated-histone peptide is measured through specific antibody-based detection, in conjunction with streptavidin-coated donor and anti-IgG antibody-coated acceptor beads. The method is particularly well suited for detection of inhibitors acting by the desired histone peptide competitive mechanism and is applicable to testing other HMTs. Although AlphaScreen has significant advantages with its utility in a variety of epigenetic target assays, the primary screening data provided in this deposition should be used with caution due to the prevalence of screening artifacts. An AlphaScreen counterscreen is highly recommended to be run against any putative actives to eliminate non specific artifacts. Alternatively, one can use other AlphaScreen assays in PubChem to filter out promiscuous hits. Quinn et al. A chemiluminescence-based method for identification of histone lysine methyltransferase inhibitors. Mol Biosyst 6(5): 782-8. 2010. PMID: 20567762 [2] Baell,Holloway. New substructure filters for removal of pan assay interference compounds (PAINS) from screening libraries and for their exclusion in bioassays. J Med Chem. 53(7):2719-40. 2010. PMID: 20131845 NIH Molecular Libraries Probe Production Network [MLPCN] NIH Chemical Genomics Center [NCGC] Structural Genomics Consortium (SGC) NIH Grant: 5U54 MH084681-02
To each well of a 1,536w plate, 2ul of HMT enzyme (final 20nM) were added, using a nanoliter dispenser. The G9a- and GLP-inhibitor BIX-01294 (CID: 25150857) are used as an intraplate control, with a 16-point titration in duplicate. A Kalypsys pin-tool transferred 23nl of library compound solution in DMSO to each well. Following a 15 min incubation of enzyme with compounds at room temperature, 1ul mixture of b-H3K9 peptide substrate (final 500nM) and SAM cofactor (final 20uM) were added. Reactions were allowed to proceed at room temperature for 2 hours. Methylated b-H3K9 peptide product was detected with 0.5 ug/mL rabbit polyclonal anti-monomethyl histone H3K9 antibody (Abcam Inc., Cambridge, MA) and 20 ug/mL each streptavidin-coated donor and anti-rabbit IgG acceptor AlphaScreen beads. Antibody and beads were added in a 1ul dispense, for a final volume of 4ul, and plates were incubated, protected from the light, for 10 min at room temperature. Microplates were then read on an EnVision multilabel plate reader using the 1,536 plate HTS AlphaScreen aperture (excitation time 80 ms, measurement time 240 ms).
On the % scale 0 is the no-effect control and ±100 the full control effect; potency means the concentration at half of the fitted maximal effect.

Row | Structure (SMILES) | activity, negative = inhibition | Potency
1 | COC(=O)CN1C(=O)[C@H]2[C@@H](C3CC3)N3C(=O)CN(Cc4ccc(-c5ccccc5)cc4)C(=O)[C@@]3(Cc3ccccc3)[C@H]2C1=O | -1.89% [at 102 µM] | 
2 | COc1cccc(-c2ccc3c(c2)S(=O)(=O)c2cccc(C(=O)O)c2C3=O)c1OC | -17.9% [at 0.501 µM] | 
3 | CCCN1C2CCCC1CC(NC(=O)NC13CC4CC(CC(C4)C1)C3)C2 (stereo not drawn) | -2.35% [at 0.501 µM] | 
4 | Cc1ccc(C(=O)CN2C(=O)NC3(CCc4ccccc43)C2=O)c(C)c1 (stereo not drawn) | 3.17% [at 102 µM] | 
5 | COc1ccccc1CNC(=O)Cn1nc(C)c2nn(-c3ccc(Cl)cc3)c(C)c2c1=O | 10.4% | 
6 | COc1ccc(S(=O)(=O)N2CCCCC2)cc1NC(=O)C1CC(=O)N(c2ccc3c(c2)OCCO3)C1 (stereo not drawn) | -34.3% [at 102 µM] | 
7 | COc1cc(C(=O)N(Cc2ccc(C(C)C)cc2)C2CCS(=O)(=O)C2)cc(OC)c1OC (stereo not drawn) | 2.53% | 
8 | COc1ccc(-c2noc(CSc3nnc(-c4ccccc4)n3-c3ccc(F)cc3)n2)c(OC)c1 | -7.39% | 
9 | Cc1ccc(Cl)cc1N1CCN(S(=O)(=O)c2cc3[nH]c(=O)c(=O)[nH]c3cc2C)CC1 | -35.6% | 
10 | Cc1cc(C)n2nc(C(=O)OCC(=O)N(CCC#N)c3ccc(F)cc3)nc2n1 | 12.1% [at 0.501 µM] | 
11 | Cc1c(-c2ccccc2)cn2c1-c1ccc(C)n1CC2 |  | 44.7 µM (active)
12 | CCC(=O)N(Cc1cc2ccccc2[nH]c1=O)c1ccc(OC)cc1 | 3.58% [at 102 µM] | 
13 | CCn1c2ccc(F)cc2c2nnc(SCCN3CCOCC3)nc21 |  | 44.7 µM (active)
14 | O=C(NCCc1ccccc1)C1CCN(S(=O)(=O)c2ccc(Br)s2)CC1 | 2.02% [at 102 µM] | 
15 | O=C(NCCCN1CCCC1=O)c1cccc(S(=O)(=O)NCc2ccccc2)c1 | -27% [at 102 µM] | 
16 | COc1ccc(Cn2c(=O)n(-c3ccccc3C)c(=O)c3c4c(sc32)CN(C(C)=O)CC4)cc1 | 9.02% | 
17 | Cc1oc2cc([N+](=O)[O-])c(O)c([N+](=O)[O-])c2c1C(=O)c1ccc(Br)cc1 |  | 17.8 µM (active)
18 | Cc1ccc2oc(=O)c3cnn(CC(=O)NCc4ccccc4Cl)c3c2c1 | 11.1% | 
19 | Cc1nn(C(C)C(=O)Nc2ccc(C(C)C)cc2)c(=O)c2c1sc1ccccc12 (stereo not drawn) | 3.76% | 
20 | CCOc1ccc(NC(=O)C(=O)NCCc2csc3nc(-c4ccccc4F)nn23)cc1 | 4.21% | 
21 | O=C(Nc1ccc(Cl)cn1)Nc1cccs1 |  | 56.2 µM (active)
22 | CC(Oc1ccc(Br)cc1)C(=O)NCC(c1ccco1)N1CCCCC1 (stereo not drawn) | -6.2% [at 102 µM] | 
23 | COc1ccc(-c2c(-c3cc(OC)cc(OC)c3)n(C)c3ccc(-c4ccn[nH]4)cc23)cc1 | 2.71% [at 0.501 µM] | 
24 | O=C(c1ccco1)N1CCC2(CC1)CN(c1ncccn1)C2 | 6.99% [at 12.7 µM] | 

Row | Structure (SMILES) | activity, negative = inhibition | Potency
25 | CCN(CC)c1ccc(NC(=O)CN2C(=O)NC3(CCc4ccccc43)C2=O)cc1 (stereo not drawn) | 79.1% [at 12.7 µM] | 
26 | COc1cc(/C=N/O)ccc1OCc1ccc([N+](=O)[O-])cc1 | -5.67% | 
27 | Cc1ccc(/C=N/NC(=S)Nc2cccc(S(=O)(=O)N(C)C)c2)o1 |  | 50.1 µM (active)
28 | CCN(CC)C(CNC(=O)CSc1nnnn1-c1cccc(F)c1)c1ccco1 (stereo not drawn) | 5.11% [at 12.7 µM] | 
29 | COc1ccc(S(=O)(=O)N2CCC(C(=O)N3CCc4ccccc4C3)CC2)cc1OC | -13.7% | 
30 | Cc1ccc(Cn2c(=O)n(-c3ccc(C)cc3)c(=O)c3c2c2cc(C)ccc2n3C)cc1 | -5.57% | 
31 | Cc1ccc(NC(=S)NCc2ccccc2Cl)c(C)c1 | -2.23% | 
32 | COc1ccc2c(c1)C=C(C(=O)NCc1cc(Br)ccc1OC)CO2 | -5.53% | 
33 | CC1=C(C(=O)Nc2ccccc2)C(c2ccc(C)cc2)n2nc(SCc3ccccc3C)nc2N1 (stereo not drawn) | 9.21% | 
34 | CCCCOc1ccc(CSC(=N)N)cc1[N+](=O)[O-] | 7.15% [at 12.7 µM] | 
35 | CC1CC(=O)Nc2ccccc2N1C(=O)COc1ccc2cc(Br)ccc2c1 (stereo not drawn) | -5.57% [at 2.33 µM] | 
36 | CCOc1ccc(NS(=O)(=O)c2ccc(C(=O)NC3CCN(Cc4ccccc4)CC3)cc2)cc1 | 17.4% [at 2.33 µM] | 
37 | CCCCC/C=C/C1=CC(=O)C[C@H](c2ccc(Cl)cc2)C1 | 8.79% [at 0.501 µM] | 
38 | COc1ccccc1CCC(=O)OCC(=O)N1CCN(S(=O)(=O)c2ccc(C)cc2C)CC1 | 3.44% [at 102 µM] | 
39 | Cn1cc(Cl)c(C(=O)NNC(=S)Nc2cccc(Cl)c2)n1 |  | 15.8 µM (active)
40 | Cc1cccc(NC(=O)Nc2ccc(OCc3ccccc3)cc2)n1 | 8.02% [at 2.33 µM] | 
41 | COc1cc(Br)c(-c2sc(Nc3ccccc3)n[n+]2-c2ccccc2)cc1OC |  | 28.2 µM (active)
42 | CCOc1ccc(-n2c(C)nc3c(cnn3-c3ccc(C)cc3)c2=O)cc1 | 11.5% | 
43 | CC(C)N(C(=O)c1ccc(-c2ccccc2F)cc1)C(C)C | 46.1% [at 102 µM] | 
44 | Cc1ccc(C(=O)NCCNC(=O)c2ccccc2)cc1 | 26.4% | 
45 | CN(C)CCCN(C(=O)c1ccc(S(=O)(=O)N2CCCCCC2)cc1)c1nc2cc3c(cc2s1)OCCO3 |  | 44.7 µM (active)
46 | COc1ccc(Cl)cc1NC(=O)CNc1ccccc1F |  | 79.4 µM (active)
47 | COc1cc(OC)c(NC(=O)Cc2ccc(-n3c(C)nc4cccnc43)cc2)cc1Cl | -25.8% | 
48 | COc1ccc(C2C(=O)N(C3CCCCC3)CC(=O)N2Cc2ccccc2Cl)cc1OC (stereo not drawn) | -2.55% | 
